These results are taken from PubChem BioAssay.

SMILES strings stand for the structures. The source made the active and inactive calls. How the calls were made is not given here.

The nature of the assay: pro-inflammatory signaling induction in mouse macrophages – cell-based, murine, luminescence (AID 652131). Further: test concentration not given here. The conditions noted are these: murine macrophage pro-inflammatory reporter, stronger effect = higher value.
For `COc1ccc2cc(-c3c(-c4ccncc4)nc(-c4ccc(S(C)=O)cc4)n3C)ccc2c1` (centres undefined), the z-score is 0.151 (inactive). As to `COc1ccc2cc(-c3c(-c4ccncc4)nc(-c4ccc(S(C)(=O)=O)cc4C)n3C)ccc2c1`, the z-score is -0.298 (inactive). With `CN(C)CCCn1c(-c2nonc2N)nc2cnccc21` the figure was -0.067 (inactive). With `CN1CCC(n2cnc(-c3ccc(F)cc3)c2-c2ccnc(Nc3ccccc3)n2)CC1` the figure was 0.813 (inactive); with `CCS(=O)(=O)c1ccc(OC)c(Nc2ncc(-c3cccc(-c4ccccc4F)c3)o2)c1`, -0.851 (inactive); with `COC(=O)Nc1nc2ccc(Oc3ccc(NC(=O)Nc4cccc(C(=O)O)c4)cc3)cc2[nH]1`, -0.479 (inactive). Under `COC(=O)Nc1nc2ccc(S(=O)(=O)c3ccc(NC(=O)Nc4cc(C(F)(F)F)ccc4F)cc3)cc2[nH]1` stands 2.68 (inactive); under `COc1c(C(N)=O)cc(-c2ccc(Cl)cc2)cc1-c1ccc(S(N)(=O)=O)cc1`, 0.956 (inactive). `CN(C)CCNC(=O)Nc1ccc(N(C)c2ccnc(Nc3ccc(CS(C)(=O)=O)cc3)n2)cc1`: the z-score was 3.19 (inactive). With `FC(F)(F)c1cccc(-c2nn3ncccc3c2-c2ccnc(Nc3ccc4c(c3)OCCO4)n2)c1` the figure was -0.458 (inactive); with `COc1cc(N2CCN(C(C)C)CC2)ccc1Nc1nc(Nc2cccc3ncccc23)c2cc[nH]c2n1`, -0.489 (inactive). With `NS(=O)(=O)c1ccc(NC2CC(c3cccc(O)c3)NN2)cc1` (centres undefined) the figure was 1.01 (inactive); with `COc1ccccc1-c1cc(/C=C2\C(=O)Nc3ncc(Br)cc32)cc(Br)c1O`, -0.578 (inactive); with `CS(=O)(=O)CCNCc1cc(-c2cc3c(Nc4ccc(OCc5cccc(F)c5)c(Cl)c4)ncnc3s2)cs1`, 0.207 (inactive). Turning to `CCCN1CCCC(c2ccc(Nc3nc(Nc4cc(F)ccc4C(N)=O)c4cc[nH]c4n3)c(OC)c2)C1` (centres undefined), the z-score is -0.56 (inactive).

Consider `COc1ccc2ncn(-c3cc(O[C@H](C)c4ccccc4C(F)(F)F)c(C(N)=O)s3)c2c1`, for which the z-score is -1.54 (inactive). Under `Nc1nc(-c2ccc(F)cc2)c(-c2ccc3ncccc3n2)s1` stands -0.162 (inactive); under `Cc1ccc2[nH]c(O)c(N=Nc3ccc(S(N)(=O)=O)cc3)c2c1`, -0.079 (inactive).

In the case of `O=S1CCN(Cc2ccc(-c3ccc4ncnc(Nc5ccc(OCc6ccccc6)c(Cl)c5)c4c3)o2)CC1`, the z-score was 1.11 (inactive). Under `CCn1c(-c2nonc2N)nc2c(C#CC(C)(C)O)ncc(OCC3CCNCC3)c21` stands 3.98 (inactive); under `COc1ccc2ncnc(Nc3ccc(OCc4ccccc4)cc3)c2c1`, 1.39 (inactive); under `COc1cc(/C=N/Nc2ncnc3c2cnn3C(C)C)ccc1O`, -0.511 (inactive). Under `COc1ccc(-c2ccncc2)cc1C(N)=O` stands 0.337 (inactive); under `COc1ccc(-c2coc3ncnc(N)c23)cc1`, -0.443 (inactive); under `CCNC(=O)O[C@H]1CN[C@H](C#Cc2cc3ncnc(Nc4ccc(OCc5cccc(F)c5)c(Cl)c4)c3s2)C1`, -0.875 (inactive). Under `Fc1ccc(Nc2nccc(-c3c(-c4ccc(C(F)(F)F)cc4)nn4ncccc34)n2)cc1F` stands -0.216 (inactive); under `CCn1c(-c2nonc2N)nc2c(C#CC(C)(C)O)nc(OC[C@H](N)c3ccccc3)cc21`, -1.25 (inactive). Take `Cc1nnc(-c2ccc(C)c(-c3ccc(C(=O)Nc4cccc(C#N)c4)cc3)c2)o1`: the z-score is -0.619 (inactive). Under `Oc1cccc(-c2nc(-c3ccccc3)[nH]c2-c2ccncc2)c1` stands 1.63 (inactive); under `COc1ccc(-c2cc3c(N)ncnc3o2)cc1`, 1.8 (inactive); under `NS(=O)(=O)c1ccc(N=Nc2c(O)[nH]c3ccc(-c4cnco4)cc23)cc1`, 3.29 (inactive). Under `NS(=O)(=O)c1cccc(-c2ccc3c(NC(=O)C4CC4)n[nH]c3c2)c1` stands -0.069 (inactive); under `COc1cc(N2CCN(C(C)C)CC2)ccc1Nc1nc(Nc2ccc(F)cc2C(N)=O)c2cc[nH]c2n1`, 0.179 (inactive). With `CC(C)=Cc1cccc2[nH]c(O)c(N=Nc3ccc(S(N)(=O)=O)cc3)c12` the figure was 0.183 (inactive); with `Cc1ccc2c(-c3ccnc(Nc4ccccc4)n3)c(-c3ccc(F)cc3)nn2n1`, -0.658 (inactive).

As to `Cc1c2ccc(N(C)c3ccnc(Nc4cccc(S(N)(=O)=O)c4)n3)cc2nn1C`, the z-score is -0.277 (inactive). Under `CNC(=O)c1cncc(/C=C/c2ccccc2Cl)c1` stands 1.43 (inactive). Under `COc1cc2ncnc(Nc3ccc(C)c(O)c3)c2cc1OC` stands 2.59 (inactive); under `CC(C)c1ccc2c(N=Nc3ccc(S(N)(=O)=O)cc3)c(O)[nH]c2c1`, -0.919 (inactive).
